Source: PubChem BioAssay AID393 (SGCOxCompounds, 2006)
The source made the active and inactive calls. The rule behind the calls is not given here.

Target: Serine/threonine-protein kinase pim-1 (Homo sapiens) (UniProt P11309)
Assay: PIM1 kinase ligand binding by thermal shift, biophysical, human, melting temperature shift (AID 393)
Details: Thermal shift assay, hits give high values; at 10 µM, protein 2 µM, buffer 10 mM PIPES, pH 6.5, NaCl 150 mM unless noted

Sequence of Serine/threonine-protein kinase pim-1 (Homo sapiens) (P11309 whole entry, looked up): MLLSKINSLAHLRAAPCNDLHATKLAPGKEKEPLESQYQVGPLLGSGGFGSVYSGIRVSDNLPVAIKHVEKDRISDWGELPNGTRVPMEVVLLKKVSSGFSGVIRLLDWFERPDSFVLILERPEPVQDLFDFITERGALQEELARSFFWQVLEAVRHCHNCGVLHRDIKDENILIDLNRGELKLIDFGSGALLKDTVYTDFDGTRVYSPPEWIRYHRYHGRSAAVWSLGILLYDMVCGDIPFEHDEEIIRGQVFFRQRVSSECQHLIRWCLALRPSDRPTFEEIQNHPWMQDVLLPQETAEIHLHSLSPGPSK

Tm shift, active:
O=S(=O)(c1cccc2c(Cl)cccc12)N1CCCNCC1 3.27 Celsius [at 10 µM, protein 3 µM, buffer 10 mM HEPES], c1ccc(-c2cnc3ccc(NCc4cccs4)nn23)cc1 5.81 Celsius [at 5 µM, protein 1 µM, buffer 10 mM HEPES], O=C1NC(=O)C(c2c[nH]c3ccccc23)=C1c1c[nH]c2ccccc12 5.8 Celsius [at 10 µM, protein 2 µM, buffer 10 mM Na Citrate, pH 6.5, NaCl 150 mM], CC(=O)c1cccc(-c2cnc3ccc(N[C@H](CO)C(C)C)nn23)c1 7.4 Celsius, Fc1cccc(-c2cnc3ccc(NC4CCOCC4)nn23)c1 6.94 Celsius, Cc1cc(Br)c2c(c1)=C(c1[nH]c(=S)[nH]c1O)C(=O)N=2 4.68 Celsius, O=c1[nH]c(O)c2c1c1c3ccccc3nc1n1cncc21 9.3 Celsius [at 10 µM, protein 2 µM, buffer 10 mM Na Citrate, pH 6.5, NaCl 150 mM], O=c1[nH]cnc2c1sc1nc3ccccc3cc12 3.3 Celsius, CCC(CO)Nc1ccc2ncc(-c3cccc(CO)c3)n2n1 (configuration not stated) 3.17 Celsius, Nc1ccc(-c2cnn3ccc(Nc4cccc(Cl)c4)nc23)cc1 6.84 Celsius, CCOc1c(Br)ccc2c1sc1nc[nH]c(=O)c12 3.5 Celsius, CCC(CO)Nc1ccc2ncc(-c3cccc(C(C)=O)c3)n2n1 (configuration not stated) 6.85 Celsius
